Molecules are shown by their SMILES. Measured potencies and affinities stand elsewhere. Results filed as inconclusive are left out. Activity calls are given as the source filed them.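 Rule for the calls: active = compound lowering the signal whose fitted half-maximal concentration is at most ten times its top tested dose; inconclusive = flat curve with 30 to 70% loss, or poor fit; inactive = the rest.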

This test can be described thus: Mcl1-dependent cancer cell viability – HMC-1-8 cells, luminescence, dry powder, selectivity assay for A1 inhibitor project, dose response (AID 504415). The note with it: HMC-1-8 (Mcl1-dependent) viability, Glo luminescence, 24 h; series mostly up to 35 µM.

With `Cc1ccc(Nc2c([N+](=O)[O-])c(=O)oc3ccccc23)cc1`, the outcome was inactive. In the case of `Cc1ccc(Nc2c([N+](=O)[O-])c(=O)n(C)c3ccccc23)cc1` it was “inactive”; in that of `Cn1c(=O)c([N+](=O)[O-])c(Oc2ccccc2)c2ccccc21`, “inactive”; in that of `CCOC(=O)N1CCN(c2c([N+](=O)[O-])c(=O)n(C)c3ccccc23)CC1`, “inactive”. With `O=c1oc2ccccc2c(Cl)c1[N+](=O)[O-]` the entry was “inactive”.

Values taken from PubChem BioAssay AID504415 (Broad Institute, 2011).
